Test results: PubChem BioAssay
The source made the active and inactive calls.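 How the source made its calls, unless noted: active means inhibition above 50%, about 3 SD of the validation set; inactive means the rest.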

Tests used:
[1] = reduced mouse 2C T cell binding to pMHC/ICAM-1 vesicles – MLPCN validation set, flow cytometry, LFA-1/ICAM-1 modulator project, pilot screen (AID 2523;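 active means response below a set limit, under 55% cells CD8-positive and vesicle-bound, and CD8 cells' 90th-percentile brightness under 279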;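 on vesicle binding response: mean PE anti-B7-1 fluorescence of CD8+ cells relative to row control; 100% = QL9-loaded vesicles with DMSO vehicle in the same plate row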); details: 2C mouse CD8+ T cells, at 7 µM, stronger effect = lower value; double positive events: measured here: CD8+/vesicle+ event percentage
[2] = target: Integrin beta-1 (Homo sapiens) + Integrin alpha-4 (Homo sapiens) (UniProt P13612+P05556); experiment: alpha4beta1 integrin LIBS antibody binding reduction – U937 cells, HUTS-21 mAb, flow cytometry, validation set, VLA-4 allosteric modulator project, pilot screen (AID 2674); details: HUTS-21 LIBS mAb binding, at 6.7 µM, stronger effect = higher value, binding induced by LDV ligand;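 further: antibody binding induced by the VLA-4 ligand LDV present at three times its Kd; 0% = LDV ligand with antibody and no compound and 100% = antibody without LDV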
Chain of Integrin beta-1 (Homo sapiens) + Integrin alpha-4 (Homo sapiens) (P05556 whole entry, looked up): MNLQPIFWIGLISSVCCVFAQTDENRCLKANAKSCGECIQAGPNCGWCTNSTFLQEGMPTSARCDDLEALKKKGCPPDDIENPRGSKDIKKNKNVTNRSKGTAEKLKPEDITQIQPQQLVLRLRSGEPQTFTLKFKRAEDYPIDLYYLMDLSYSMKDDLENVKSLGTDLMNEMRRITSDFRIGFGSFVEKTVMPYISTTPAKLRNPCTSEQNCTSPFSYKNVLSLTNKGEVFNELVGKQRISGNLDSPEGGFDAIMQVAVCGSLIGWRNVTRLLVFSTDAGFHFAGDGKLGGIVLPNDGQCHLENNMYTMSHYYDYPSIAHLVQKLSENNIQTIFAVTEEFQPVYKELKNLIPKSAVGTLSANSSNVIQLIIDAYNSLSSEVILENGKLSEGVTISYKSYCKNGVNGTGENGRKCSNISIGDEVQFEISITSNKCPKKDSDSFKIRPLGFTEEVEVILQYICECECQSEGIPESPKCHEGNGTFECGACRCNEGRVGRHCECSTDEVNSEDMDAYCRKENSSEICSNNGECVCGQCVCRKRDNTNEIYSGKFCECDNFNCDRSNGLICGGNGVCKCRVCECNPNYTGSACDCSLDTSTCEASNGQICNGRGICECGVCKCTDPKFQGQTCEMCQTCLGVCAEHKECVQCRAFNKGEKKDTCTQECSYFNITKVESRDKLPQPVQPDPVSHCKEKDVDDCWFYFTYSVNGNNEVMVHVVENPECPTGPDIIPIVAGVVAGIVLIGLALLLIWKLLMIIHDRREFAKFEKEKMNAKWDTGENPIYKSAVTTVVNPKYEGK
Chain of Integrin beta-1 (Homo sapiens) + Integrin alpha-4 (Homo sapiens) (P13612 whole entry, looked up): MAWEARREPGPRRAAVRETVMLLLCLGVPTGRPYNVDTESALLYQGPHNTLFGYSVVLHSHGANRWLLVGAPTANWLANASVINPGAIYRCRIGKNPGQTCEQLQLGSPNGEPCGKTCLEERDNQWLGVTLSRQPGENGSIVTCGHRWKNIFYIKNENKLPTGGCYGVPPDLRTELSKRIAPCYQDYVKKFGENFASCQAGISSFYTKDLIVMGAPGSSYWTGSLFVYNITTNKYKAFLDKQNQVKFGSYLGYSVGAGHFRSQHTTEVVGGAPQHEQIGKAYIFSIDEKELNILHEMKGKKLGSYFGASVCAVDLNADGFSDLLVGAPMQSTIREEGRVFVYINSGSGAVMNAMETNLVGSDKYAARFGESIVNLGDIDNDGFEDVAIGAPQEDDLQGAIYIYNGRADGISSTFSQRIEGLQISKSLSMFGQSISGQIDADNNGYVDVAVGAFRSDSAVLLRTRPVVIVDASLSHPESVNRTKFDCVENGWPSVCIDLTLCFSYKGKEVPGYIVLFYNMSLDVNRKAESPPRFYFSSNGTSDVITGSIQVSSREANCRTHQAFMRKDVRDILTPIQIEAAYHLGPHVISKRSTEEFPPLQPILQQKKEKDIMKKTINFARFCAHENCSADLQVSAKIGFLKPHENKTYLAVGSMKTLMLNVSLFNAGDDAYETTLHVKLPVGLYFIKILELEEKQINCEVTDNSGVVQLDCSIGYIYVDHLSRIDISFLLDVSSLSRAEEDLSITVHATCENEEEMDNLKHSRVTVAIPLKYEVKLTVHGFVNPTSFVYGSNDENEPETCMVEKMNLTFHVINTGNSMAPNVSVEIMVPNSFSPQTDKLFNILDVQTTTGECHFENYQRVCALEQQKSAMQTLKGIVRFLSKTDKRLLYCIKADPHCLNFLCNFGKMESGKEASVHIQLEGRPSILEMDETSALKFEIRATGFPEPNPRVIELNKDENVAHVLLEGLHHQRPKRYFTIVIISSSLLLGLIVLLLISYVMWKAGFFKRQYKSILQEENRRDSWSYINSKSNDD

[3] = calorie-restriction mimetic ROS inhibitors, yeast – validation compound set, pilot screen (AID 2706;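 active means superoxide response below 65% of plate, a cut near 3 SD across the whole screen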;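 further: yeast exposed to compound for one week at 30 degrees C before staining; 100% = mean of all compound wells on the same plate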); details: S. cerevisiae aging, superoxide DHE fluorescence; at 10 µM, stronger effect = lower value
[4] = target: Beta-adrenergic receptor kinase 1 (Homo sapiens) (UniProt P25098); experiment: GRK2 binders displacing RNA aptamer, biochemical, validation, human GRK2, bead flow cytometry (AID 488806;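 active means aptamer binding inhibition above 30%, about 3 SD of noise from non-fluorescent compounds; inactive means inhibition at or below 30%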); details: bead-bound GRK2, FAM-aptamer displacement, at 10 µM, stronger effect = higher value
Chain of Beta-adrenergic receptor kinase 1 (Homo sapiens) (P25098 whole entry, looked up): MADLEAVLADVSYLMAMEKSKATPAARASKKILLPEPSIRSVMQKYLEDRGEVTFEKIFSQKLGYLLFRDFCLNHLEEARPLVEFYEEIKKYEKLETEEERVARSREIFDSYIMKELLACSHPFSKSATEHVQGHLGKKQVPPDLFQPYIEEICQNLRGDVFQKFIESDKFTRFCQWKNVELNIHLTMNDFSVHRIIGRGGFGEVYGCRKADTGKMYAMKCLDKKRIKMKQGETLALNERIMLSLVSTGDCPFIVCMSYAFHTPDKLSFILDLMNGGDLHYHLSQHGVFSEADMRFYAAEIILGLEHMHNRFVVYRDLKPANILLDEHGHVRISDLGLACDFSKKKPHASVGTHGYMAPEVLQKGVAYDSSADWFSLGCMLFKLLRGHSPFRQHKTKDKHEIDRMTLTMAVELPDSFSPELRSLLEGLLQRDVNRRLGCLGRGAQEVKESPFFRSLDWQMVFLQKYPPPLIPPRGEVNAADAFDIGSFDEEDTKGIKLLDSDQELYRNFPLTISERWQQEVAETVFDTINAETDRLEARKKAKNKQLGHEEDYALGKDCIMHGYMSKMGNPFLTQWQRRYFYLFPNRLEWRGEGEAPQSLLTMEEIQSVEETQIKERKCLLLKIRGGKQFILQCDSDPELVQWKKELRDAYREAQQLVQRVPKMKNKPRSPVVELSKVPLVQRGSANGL

[5] = target: AP-2 complex subunit beta (Homo sapiens) (UniProt P63010); experiment: beta-arrestin/AP2 interaction blockers – biochemical, validation set, GST-AP2 beads, flow cytometry, pilot screen (AID 504541;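 active means inhibition above 54%, about 3 SD of non-fluorescent compounds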;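 further: AP2 carries R879A mutation and is captured from E. coli lysate; bead-bound FITC arrestin peptide fluorescence measuring arrestin peptide binding to AP2; 0% = DMSO wells and 100% = excess unlabeled arrestin peptide control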); details: FITC arrestin peptide, at 10 µM, stronger effect = higher value, AP2 beta2 appendage fragment, R879A mutant
Chain of AP-2 complex subunit beta (Homo sapiens) (P63010 whole entry, looked up, the tested form may be a part, one chain of several): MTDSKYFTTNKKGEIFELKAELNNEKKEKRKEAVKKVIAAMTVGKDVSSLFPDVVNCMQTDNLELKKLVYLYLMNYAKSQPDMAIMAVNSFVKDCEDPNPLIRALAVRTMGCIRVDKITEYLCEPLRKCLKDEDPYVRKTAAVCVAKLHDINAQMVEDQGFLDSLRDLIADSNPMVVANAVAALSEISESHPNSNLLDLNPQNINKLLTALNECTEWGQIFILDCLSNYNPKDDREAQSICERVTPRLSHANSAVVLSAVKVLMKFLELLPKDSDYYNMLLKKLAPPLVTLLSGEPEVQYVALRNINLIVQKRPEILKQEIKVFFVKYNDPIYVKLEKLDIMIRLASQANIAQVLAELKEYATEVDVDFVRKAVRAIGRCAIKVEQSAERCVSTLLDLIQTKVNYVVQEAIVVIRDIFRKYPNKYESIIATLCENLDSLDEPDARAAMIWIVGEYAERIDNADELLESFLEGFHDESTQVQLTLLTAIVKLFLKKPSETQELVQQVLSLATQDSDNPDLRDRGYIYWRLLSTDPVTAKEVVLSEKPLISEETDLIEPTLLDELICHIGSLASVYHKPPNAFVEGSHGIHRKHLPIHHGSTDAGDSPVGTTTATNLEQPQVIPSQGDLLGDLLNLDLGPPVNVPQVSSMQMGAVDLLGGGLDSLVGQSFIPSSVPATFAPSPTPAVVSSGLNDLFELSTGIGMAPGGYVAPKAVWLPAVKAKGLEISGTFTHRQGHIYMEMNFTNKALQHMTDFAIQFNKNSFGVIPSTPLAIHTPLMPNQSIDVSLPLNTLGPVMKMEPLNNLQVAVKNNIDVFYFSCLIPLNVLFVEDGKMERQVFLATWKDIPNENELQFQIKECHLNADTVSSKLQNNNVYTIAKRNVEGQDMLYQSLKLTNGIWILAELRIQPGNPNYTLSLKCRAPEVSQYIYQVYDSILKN

[6] = cytosolic pH regulators acting via V-ATPase – S. cerevisiae, pHLuorin, HTS validation (AID 504600; in the data active means response above about 15%;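 further: plate controls were DMSO for no effect and reference compound for full effect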); details: V-ATPase proton transport, at 10 µM, stronger effect = higher value
[7] = system: anti-desmoglein-3 scFv antibody binding to human DSG3; experiment: blockers of pathogenic pemphigus antibody–desmoglein-3 binding – biochemical, validation compound set, bead-based, flow cytometry, pilot screen (AID 588368;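 active means binding below the plate cutoff, the plate median minus 3 SD, with a reading above zero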;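 further: signal is the median channel fluorescence of bead-bound GFP antibody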); details: Protein G beads, DSG3-Fc, scFv-GFP binding, at 10 µM, stronger effect = lower value
[8] = Nile Red efflux blockade in pump-expressing yeast – validation compound set, multiplex, phenotypic, pilot screen (AID 588506;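 active means efflux inhibition above 0.42, the validation set average plus 4 SD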;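 further: Nile Red retained in cells so higher fluorescence means more efflux inhibition; 0 = negative control wells and 1 = enniatin B 25 µM full block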); details: S. cerevisiae pump-expressing triplex, Nile Red efflux flow cytometry; at 10 µM; stronger effect = higher value; the pumps come from Candida albicans
[9] = target: ATP-binding cassette sub-family B member 6 (Homo sapiens) (UniProt Q9NP58); experiment: blockers of ABCB6-driven porphyrin uptake – K562-ABCB6 cells, flow cytometry, validation set, pilot screen (AID 588550;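 active means inhibition above the screen-wide mean plus 3 SD, about 51%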;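 further: 0% = DMSO wells and 100% = benzethonium chloride 70 µM positive control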); details: K562-ABCB6 porphyrin accumulation, 1 h, at 10 µM, stronger effect = higher value
Chain of ATP-binding cassette sub-family B member 6 (Homo sapiens) (Q9NP58 whole entry, looked up): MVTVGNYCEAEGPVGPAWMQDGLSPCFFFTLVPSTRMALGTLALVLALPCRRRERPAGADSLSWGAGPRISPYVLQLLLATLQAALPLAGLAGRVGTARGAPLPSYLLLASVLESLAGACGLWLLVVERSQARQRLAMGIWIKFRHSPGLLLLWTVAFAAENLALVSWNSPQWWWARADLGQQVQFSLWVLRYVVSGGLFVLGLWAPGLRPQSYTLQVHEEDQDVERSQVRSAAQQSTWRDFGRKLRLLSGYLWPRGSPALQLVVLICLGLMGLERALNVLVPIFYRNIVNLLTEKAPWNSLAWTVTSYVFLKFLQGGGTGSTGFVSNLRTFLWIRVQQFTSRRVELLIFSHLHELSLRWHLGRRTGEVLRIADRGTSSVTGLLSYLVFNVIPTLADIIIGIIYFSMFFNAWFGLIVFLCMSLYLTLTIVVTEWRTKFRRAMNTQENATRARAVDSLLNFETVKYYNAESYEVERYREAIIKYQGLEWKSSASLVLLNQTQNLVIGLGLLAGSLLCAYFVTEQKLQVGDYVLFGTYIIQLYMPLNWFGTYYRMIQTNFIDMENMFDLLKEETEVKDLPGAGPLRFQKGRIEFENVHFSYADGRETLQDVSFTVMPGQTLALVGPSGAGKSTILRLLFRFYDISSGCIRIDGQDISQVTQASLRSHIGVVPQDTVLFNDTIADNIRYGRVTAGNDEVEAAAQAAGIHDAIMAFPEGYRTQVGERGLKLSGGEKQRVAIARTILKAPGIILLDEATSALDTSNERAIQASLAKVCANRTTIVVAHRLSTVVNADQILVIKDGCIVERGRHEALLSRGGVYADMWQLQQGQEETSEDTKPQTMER

[10] = AML differentiation inducers, ER-HoxA9 marrow cells – cell-based, GFP/MAC1 double positive, flow cytometry, validation set, primary screen (AID 588685;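 active means differentiation response of at least 50%, scaled between solvent and reference control, from cells with both markers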;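 further: compound exposure lasts four days before antibody staining and flow analysis; 0% = DMSO wells and 100% = 5 µM fulvestrant positive control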); details: stronger effect = higher value, normalized: vehicle 0, fulvestrant 100

COc1ccc(-c2c(C)c3ccc(OCC(C)=O)cc3oc2=O)cc1
inactive: vesicle binding response [1] 128% | inhibition [2] 3.49% | superoxide response (% of plate) [3] 113% | aptamer binding inhibition [4] 6% | inhibition [5] -9.08% | response [6] -2.13% | binding (% of control) [7] 103% | efflux inhibition (fraction of control) [8] -0.05 | inhibition [9] 9% | differentiation response [10] 3.03%
46.6%: double positive events [1]

COc1ccc(C2CNC(=O)C2)cc1OC1CCCC1 (centres undefined)
inactive: vesicle binding response [1] 151% | inhibition [2] -8.64% | superoxide response (% of plate) [3] 104% | aptamer binding inhibition [4] -6% | inhibition [5] 23.8% | response [6] -25.8% | binding (% of control) [7] 105% | efflux inhibition (fraction of control) [8] -0.12 | inhibition [9] 7% | differentiation response [10] -3.43%
53.3%: double positive events [1]

CCCCNC(=O)NS(=O)(=O)c1ccc(C)cc1
inactive: vesicle binding response [1] 172% | inhibition [2] 12.8% | superoxide response (% of plate) [3] 108% | aptamer binding inhibition [4] 4% | inhibition [5] -9.7% | response [6] 8.22% | binding (% of control) [7] 99% | efflux inhibition (fraction of control) [8] -0.05 | inhibition [9] 9% | differentiation response [10] -19.6%
56.1%: double positive events [1]

Oc1ccc(/C=C/c2cc(O)cc(O)c2)cc1
52.4%: double positive events [1]
inactive: vesicle binding response [1] 225% | inhibition [2] -6.77% | superoxide response (% of plate) [3] 96.3% | aptamer binding inhibition [4] 2% | inhibition [5] 7.43% | response [6] -1.9% | binding (% of control) [7] 97.2% | efflux inhibition (fraction of control) [8] -0.43 | inhibition [9] 6% | differentiation response [10] -16.4%

c1ccc2c(CC3=NCCN3)cccc2c1
49.4%: double positive events [1]
inactive: vesicle binding response [1] 192% | inhibition [2] 11.9% | superoxide response (% of plate) [3] 99% | aptamer binding inhibition [4] 1% | inhibition [5] -1.38% | response [6] 1.28% | binding (% of control) [7] 96.2% | efflux inhibition (fraction of control) [8] -0.16 | inhibition [9] 11% | differentiation response [10] 7.87%

O=C(NC(CO)Cc1ccc([N+](=O)[O-])cc1)C(Cl)Cl (centres undefined)
inactive: vesicle binding response [1] 146% | inhibition [2] -11.4% | superoxide response (% of plate) [3] 100% | aptamer binding inhibition [4] 15% | inhibition [5] 0.05% | response [6] 0.32% | binding (% of control) [7] 100% | efflux inhibition (fraction of control) [8] -0.24 | inhibition [9] 14% | differentiation response [10] -24.4%
57.3%: double positive events [1]

Cc1nc(N[C@@H](Cc2c[nH]c3ccccc23)C(=O)O)c2oc3ccccc3c2n1
62.1%: double positive events [1]
inactive: vesicle binding response [1] 218% | inhibition [2] -0.24% | superoxide response (% of plate) [3] 104% | aptamer binding inhibition [4] 0% | inhibition [5] -8.46% | response [6] -0.92% | binding (% of control) [7] 102% | efflux inhibition (fraction of control) [8] -0.24 | inhibition [9] 9% | differentiation response [10] -9.89%

CC1(C)Cc2nc3oc4c(NCc5ccccc5)ncnc4c3cc2CO1
inactive: vesicle binding response [1] 183% | inhibition [2] 4.42% | superoxide response (% of plate) [3] 95.3% | aptamer binding inhibition [4] -2% | inhibition [5] -8.27% | response [6] -4.11% | binding (% of control) [7] 105% | efflux inhibition (fraction of control) [8] -0.2 | inhibition [9] 5% | differentiation response [10] 0%
49.8%: double positive events [1]

CC1(C)CC(=O)c2cc(O)ccc2O1
61%: double positive events [1]
inactive: vesicle binding response [1] 199% | inhibition [2] 13.8% | superoxide response (% of plate) [3] 95.8% | aptamer binding inhibition [4] 3% | inhibition [5] 10.6% | response [6] -2.03% | binding (% of control) [7] 107% | efflux inhibition (fraction of control) [8] -0.01 | inhibition [9] 11% | differentiation response [10] -13.1%

COc1cc2cc(C(=O)O)n(C)c2c(OC)c1OC
54.5%: double positive events [1]
inactive: vesicle binding response [1] 184% | inhibition [2] 5.36% | superoxide response (% of plate) [3] 103% | aptamer binding inhibition [4] -6% | inhibition [5] 17.7% | response [6] -19.4% | binding (% of control) [7] 106% | efflux inhibition (fraction of control) [8] -0.01 | inhibition [9] 2% | differentiation response [10] -3.43%

CCCCC[C@H](O)/C=C/[C@@H]1[C@@H](CCCCCCC(=O)O)[C@@H](O)C[C@H]1O
55.5%: double positive events [1]
inactive: vesicle binding response [1] 114% | inhibition [2] 5.36% | superoxide response (% of plate) [3] 104% | aptamer binding inhibition [4] 2% | inhibition [5] -0.39% | response [6] 1.43% | binding (% of control) [7] 99.8% | efflux inhibition (fraction of control) [8] 0.29 | inhibition [9] 9% | differentiation response [10] -26%

CN(C)C(=O)C(CCN1CCC(O)(c2ccc(Cl)cc2)CC1)(c1ccccc1)c1ccccc1
70.4%: double positive events [1]
inactive: vesicle binding response [1] 180% | inhibition [2] 44% | superoxide response (% of plate) [3] 86.8% | aptamer binding inhibition [4] 1% | inhibition [5] 2.98% | response [6] 6.9% | binding (% of control) [7] 104% | efflux inhibition (fraction of control) [8] 0.08 | inhibition [9] 2% | differentiation response [10] -3.02%

Cc1cc(=O)oc(C)c1C(=O)NCCC(C)C
53.1%: double positive events [1]
inactive: vesicle binding response [1] 150% | inhibition [2] -1.17% | superoxide response (% of plate) [3] 87.3% | aptamer binding inhibition [4] 0% | inhibition [5] -9.02% | response [6] 7.71% | binding (% of control) [7] 102% | efflux inhibition (fraction of control) [8] 0.37 | inhibition [9] 15% | differentiation response [10] 32.1%

Oc1[nH]c2ccccc2c1N=Nc1ccccc1
inactive: vesicle binding response [1] 168% | inhibition [2] 9.09% | superoxide response (% of plate) [3] 104% | aptamer binding inhibition [4] 3% | inhibition [5] -8.96% | response [6] -2.64% | binding (% of control) [7] 103% | efflux inhibition (fraction of control) [8] -0.35 | inhibition [9] 10% | differentiation response [10] -8.27%
49.4%: double positive events [1]
